From the supplement of paper PMC9694430

Experiments:
Assay in all cases: thermal shift delta Tm vs DMSO control; higher = stronger stabilization (binding)
Conditions in all cases: 12.5 µM; protein concentration 2 µM
LOC_OS01G57100-cb003 = tested on: LOC_OS01G57100-cb003
Procedure, shortened: (§1)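 Heating from 25°C to 95°C at 0.05°C/s, fluorescence was recorded for 19.5 μl wells of 2 μM E. coli-expressed, purified rice kinase domain in 100 mM potassium phosphate pH 7.5, 150 mM NaCl, 10% glycerol and 5 × SYPRO Orange with compound in DMSO. Boltzmann fits gave melting temperatures for this differential scanning fluorimetry assay. The shift reported is the mean of three replicates against the DMSO-only protein.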

LOC_OS01G60330-cb001 = tested on: LOC_OS01G60330-cb001
Procedure, shortened: as §1

LOC_OS01G60700-cb002 = tested on: LOC_OS01G60700-cb002
Procedure, shortened: as §1

LOC_OS01G63280-cb003 = tested on: LOC_OS01G63280-cb003
Procedure, shortened: as §1

LOC_OS01G67340-cb003 = tested on: LOC_OS01G67340-cb003
Procedure, shortened: as §1

LOC_OS01G70970-cb002 = tested on: LOC_OS01G70970-cb002
Procedure, shortened: as §1

LOC_OS02G07810-cb001 = tested on: LOC_OS02G07810-cb001
Procedure, shortened: as §1

LOC_OS02G08530-cb003 = tested on: LOC_OS02G08530-cb003
Procedure, shortened: as §1

LOC_OS02G14120-cb001 = tested on: LOC_OS02G14120-cb001
Procedure, shortened: as §1

LOC_OS02G17970-cb001 = tested on: LOC_OS02G17970-cb001
Procedure, shortened: as §1

LOC_OS02G45750-cb003 = tested on: LOC_OS02G45750-cb003
Procedure, shortened: as §1

LOC_OS02G54510-cb004 = tested on: LOC_OS02G54510-cb004
Procedure, shortened: as §1

LOC_OS03G04050-cb001 = tested on: LOC_OS03G04050-cb001
Procedure, shortened: as §1

LOC_OS03G12390-cb001 = tested on: LOC_OS03G12390-cb001
Procedure, shortened: as §1

LOC_OS03G27990-cb004 = tested on: LOC_OS03G27990-cb004
Procedure, shortened: as §1

LOC_OS03G50450-cb001 = tested on: LOC_OS03G50450-cb001
Procedure, shortened: as §1

LOC_OS03G50810-cb003 = tested on: LOC_OS03G50810-cb003
Procedure, shortened: as §1

LOC_OS04G35114-cb001 = tested on: LOC_OS04G35114-cb001
Procedure, shortened: as §1

LOC_OS04G38480-cb003 = tested on: T1, LOC_OS04G38480-cb003
T1 sequence (whole entry): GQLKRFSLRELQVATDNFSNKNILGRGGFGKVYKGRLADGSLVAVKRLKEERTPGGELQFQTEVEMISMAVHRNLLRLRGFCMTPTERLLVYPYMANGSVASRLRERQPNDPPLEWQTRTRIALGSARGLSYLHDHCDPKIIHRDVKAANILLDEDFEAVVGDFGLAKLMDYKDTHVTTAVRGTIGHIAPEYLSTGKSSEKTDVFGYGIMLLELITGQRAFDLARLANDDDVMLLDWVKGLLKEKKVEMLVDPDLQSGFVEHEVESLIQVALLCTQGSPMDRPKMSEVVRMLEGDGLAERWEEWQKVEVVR
Procedure, shortened: as §1

LOC_OS04G41100-cb001 = tested on: T2, LOC_OS04G41100-cb001
T2 sequence (whole entry): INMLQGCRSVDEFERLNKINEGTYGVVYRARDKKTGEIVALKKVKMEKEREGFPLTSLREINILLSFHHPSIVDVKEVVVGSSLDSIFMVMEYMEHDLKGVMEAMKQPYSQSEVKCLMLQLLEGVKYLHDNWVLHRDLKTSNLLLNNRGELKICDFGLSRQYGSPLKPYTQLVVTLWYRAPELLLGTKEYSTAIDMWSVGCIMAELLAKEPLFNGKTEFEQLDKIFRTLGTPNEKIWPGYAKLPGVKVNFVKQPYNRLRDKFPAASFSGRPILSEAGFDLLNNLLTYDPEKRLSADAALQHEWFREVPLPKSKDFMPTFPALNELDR
Procedure, shortened: as §1
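Further: purified Escherichia coli-expressed rice kinase domain construct.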

SMILES	thermal shift delta Tm (LOC_OS01G57100-cb003) [°C]	thermal shift delta Tm (LOC_OS01G60330-cb001) [°C]	thermal shift delta Tm (LOC_OS01G60700-cb002) [°C]	thermal shift delta Tm (LOC_OS01G63280-cb003) [°C]	thermal shift delta Tm (LOC_OS01G67340-cb003) [°C]	thermal shift delta Tm (LOC_OS01G70970-cb002) [°C]	thermal shift delta Tm (LOC_OS02G07810-cb001) [°C]	thermal shift delta Tm (LOC_OS02G08530-cb003) [°C]	thermal shift delta Tm (LOC_OS02G14120-cb001) [°C]	thermal shift delta Tm (LOC_OS02G17970-cb001) [°C]	thermal shift delta Tm (LOC_OS02G45750-cb003) [°C]	thermal shift delta Tm (LOC_OS02G54510-cb004) [°C]	thermal shift delta Tm (LOC_OS03G04050-cb001) [°C]	thermal shift delta Tm (LOC_OS03G12390-cb001) [°C]	thermal shift delta Tm (LOC_OS03G27990-cb004) [°C]	thermal shift delta Tm (LOC_OS03G50450-cb001) [°C]	thermal shift delta Tm (LOC_OS03G50810-cb003) [°C]	thermal shift delta Tm (LOC_OS04G35114-cb001) [°C]	thermal shift delta Tm (LOC_OS04G38480-cb003) [°C]	thermal shift delta Tm (LOC_OS04G41100-cb001) [°C]
CONC(=O)c1ccccc1Nc1cc(Nc2cc(C)nn2C(C)C)ncc1Cl	0.63	0.07	0.19	0.5	0.98	1.15	-0.17	1.79	3.22	0.4	1.44	0.08	0.47	1.86	0.55	0.47	1.12	0.79	2.41	0.42
Cc1cc(Nc2cc(N3CCN(C)CC3)nc(/C=C/c3ccccc3)n2)n[nH]1 [ENMD-2076 L-(+)-Tartaric acid]	1.16	8.71	1.16	0.86	1.45	3.09	0.04	2.96	7.86	0.95	4.88	2.59	0.44	4.22	2.61	8.63	7.35	6.49	2.07	1.89
CCn1c(N)c(C(=O)NC)c(=O)c2ccc(C#CC(C)(O)COC)nc21 (stereo not given)	0.95	1.02	1.1	0.41	0.38	1.97	0.99	1.25	1.34	0.48	1.5	-0.18	0.43	1.63	0.43	0.79	0.85	1.56	0.68	0.29
CNC(=O)c1cc(Oc2ccc(NC(=O)Nc3ccc(Cl)c(C(F)(F)F)c3)c(F)c2)ccn1 [Regorafenib (BAY 73-4506)]	0.31	0.62	0.77	1.71	-0.62	0.36	0.73	0.93	-0.11	0.55	0.96	0.56	0.64	0.1	0.17	0.33	0.11	0.48	0.48	0.52
C=C[C@@](C)(/C=C/c1ccc(O)cc1)CCC=C(C)C [Bakuchiol]	-0.4	0.36	0.05	0.51	-0.02	0.49	-0.84	0.6	0.29	0.27	-0.82	-0.05	0.71	-0.13	0.37	0.04	0.28	0.46	0.81	0.44
Cc1ccc(S(=O)(=O)/C=C/C#N)cc1	3.66	-1.26	-1.01	-3.09	-0.5	-2.73	0.83	1.24	-1.26	0.99	-0.28	1.4	0.67	-0.03	-0.15	0.08	-1.25	0.08	0.47	-0.67
COc1cccc(-n2c(=O)[nH]c3cc(Cl)n(-c4ccc(-c5cccc(OC)c5O)cc4)c3c2=O)c1	1.57	1.05	0.6	0.13	0.2	0.23	0.79	0.98	0.81	0.69	0.85	0.06	0.3	0.12	0.42	0.22	0.35	0.59	1.27	0.29
CN1C(=O)[C@@H](NC(=O)c2n[nH]c(Cc3ccccc3)n2)COc2ccccc21	0.85	0.1	0.2	0.29	0.17	0.41	-0.03	0.55	0.71	0.62	0.85	-0.02	0.45	0.81	0.38	0.66	0.57	-0.51	2	0.34
CCc1nc(C(N)=O)c(Nc2ccc(N3CCC(N4CCN(C)CC4)CC3)c(OC)c2)nc1NC1CCOCC1 [Gilteritinib (ASP2215)]	4.25	11.5	1.96	1.07	4.03	5.09	1.35	5.51	13.1	1.65	9.25	3.16	0.4	9.74	8.74	5.63	8.56	11.4	6.15	0.57
Cc1ccc(C(=O)Nc2ccc(Oc3cc4cnn(C)c4cc3-c3cn[nH]c3)c(F)c2)c(=O)n1-c1ccc(F)cc1	2.31	1.94	1.29	5.18	1.33	0.33	1.19	1.25	5.05	1.48	1.6	0.17	1.07	0.61	0.79	1.3	1.13	0.73	3.19	1.32
Cc1cc(Nc2ncnc3ccc(NC4=NC(C)(C)CO4)cc23)ccc1Oc1ccn2ncnc2c1 [Irbinitinib (ARRY-380, ONT-380)]	1.92	0.15	-0.86	-1.49	-1.04	-0.85	-0.86	0.22	0.7	0.09	0	0.14	0.65	-3.39	-0.73	-0.45	-0.83	-1.83	0.82	0.49
CN1CCN(Cc2ccc(NC(=O)Nc3ccc(Oc4ccnc(N)n4)cc3)cc2C(F)(F)F)CC1	-0.21	0.73	1.34	8.29	0.95	2.3	0.57	2.59	6.74	1	5.22	7.6	0.12	1.46	0.06	-0.31	3.62	0.16	2.07	6.72
